Experimental data: the supplement of paper PMC6555819

What follows are sequences tested on RARa:RXR (NR concentration 270 nM, RXRa partner concentration 90 nM) (assay: PBM binding z-score (relative to random genomic background probes); higher = stronger binding; sequences stand for … in GC…GCGATTGACAGCGTAGAATGAAGG).
How it was run: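 Random background probes are the reference for binding z-scores. These scores derive from regression-normalized fluorescence on custom Agilent 4×180K protein-binding microarrays incubated 1 h with ligand-free nuclear receptor dimers. Binding was detected with antibodies against each partner (one per run).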
CCAACTAGGTCAGAACAGGACAGTGAAGGATGAT was tested, and the PBM binding z-score was 2.07.
Work on CATACAGGGTCAGCTAGGCCAGAGAAGGGACGGC yielded a PBM binding z-score of 3.29.
With TGAATGACGTTATAAGATCAGGGAACGTTGCAAA the PBM binding z-score was 0.166.
ATCTCTCGGTAACCAAGTTCAGTGAATGCCGAAC showed a PBM binding z-score of 0.427.
Sequence CCTAGCAGGCCAATCTGGGTCACCCAAGGCTTGA has a PBM binding z-score of 1.59.
GCTTGTCGATCAAGGTTAAGAAAGACTAAGCTAA gave a PBM binding z-score of 0.89.
Work on ATATGTAGGTTAAGGGTCACTCAGGTTGGTTCGC yielded a PBM binding z-score of 6.1.
For GCTGCTAGGTTAGGTTGGTCAGCTAACGGGTACG, the PBM binding z-score was -0.327.
Sequence ATCGAAAGGTCGACGAGGTGAGTGTACACCGTTT has a PBM binding z-score of 3.93.
In the case of CAAACTAGGTCACGAAAGGTCAAGGTCGAATGAC, the PBM binding z-score is reported as 7.71.
With TAGCCTAGGTCAGATGGGGCCAGTATACGCTATA the PBM binding z-score was 1.24.
ATCGCAAGGTCGTGAGGTGAGTATACAGAAAGGC showed a PBM binding z-score of 2.78.
For TAGCATAGGTCATGGGCCAGTATACCACGCGAAC, the PBM binding z-score was 4.27.
TCTGCTAGGTCAGCTGGTCAGCTAACGAGCTGCC showed a PBM binding z-score of 0.872.
GCTGTTAGGTCAGGTTGGTCAGCTAACGGGTACG was tested, and the PBM binding z-score was 1.28.
In the case of TCGGCTAGGTCAGTTGGTCAGCTAACGAGCTGCC, the PBM binding z-score is reported as 0.266.
For CCCATTAGTTGACCATAAGGGCAACCGAAGCTCG, the PBM binding z-score was 1.05.
Sequence TAGCTTAGGTCATTGGGCCAGTATAGTACGCATC has a PBM binding z-score of 2.53.
Sequence CCTTACGGGGCACTGACAGGTTATAGCATTTGGA has a PBM binding z-score of 0.21.
TCGAGTAGGTTACCGATGGGGCATTCAGCTTTCT was tested, and the PBM binding z-score was 0.377.
Work on TCTATTAGTTGATTAGGGCATCCGAAACAGCGGA yielded a PBM binding z-score of 0.754.
With TCTGCTAGGTCGGTTGGTCAGCTAACGAGCTGCC the PBM binding z-score was -0.528.
